Rows were chosen to be rich in hits. Some 13% of all compounds tested hit in one or more screens of this group.
CHX counter = Cycloheximide Counterscreen for Small Molecule Inhibitors of Shiga Toxin; AID 2314, 2010; max response, %; cell reporter, cycloheximide protein synthesis inhibition counterscreen; 300,000 compounds, 12% hits; in the data active = max response mostly above about 13%, no sharp cut-off; inactive = mostly below about 14%; note: read at 38.3 µM for the half of the compounds with a filed dose; 0% is about no effect
LASV entry inh = qHTS for Inhibitors of binding or entry into cells for Lassa Virus; AID 540256, 2011; 300,000 compounds, 1.2% hits; Potency, µM (top dose mostly 37.9 µM), inactives show top-dose activity change, negative = inhibition, usual class: inhibitors; Lassa virus pseudotype entry inhibition, cell reporter; calls by dose curve; tested in HEK293 cells; note: potency is the fitted concentration of half-maximal effect; % is set by controls: 0 for no effect and ±100 for the full control effect; nearly all actives have a fitted effect of over 50% in size
MARV entry inh = qHTS for inhibitors of binding or entry into cells for Marburg Virus. 300,000 compounds, 1.8% hits. Marburg virus pseudotyped entry inhibition, cell reporter. Potency, µM (highest dose often 37.8 µM), for the others: at the top dose activity change, negative = inhibition, most hits filed as inhibitors; calls by dose curve; tested in HEK293 cells; note: potency is the fitted concentration of half-maximal effect; % is set by controls: 0 for no effect and ±100 for the full control effect
Shiga inhibitor = A qHTS for Small Molecule Inhibitors of Shiga Toxin. 290,000 compounds, 9.2% hits. Vero cells, Shiga toxin protein synthesis inhibition reporter. inhibition, % at 38.7 µM; in the data active = inhibition mostly above about 28%, no sharp cut-off; inactive = mostly below about 43%; note: 0% is about no effect
FMDV inh = High Throughput Screening for Foot and Mouth Disease Virus Antivirals | FMDV antiviral cell-based qHTS | Potency, µM (highest dose often 57.9 µM), for the others: top-dose activity change, negative = inhibition, actives largely listed as inhibitors | 410,000 compounds, 1.2% hits | AID 1159524, 2015; calls by dose curve; tested in HEK293T cells; note: read-out not given here; potency is the fitted concentration of half-maximal effect; % is set by controls: 0 for no effect and ±100 for the full control effect; nearly all actives have a fitted effect of over 45% in size
HCV inhibitor = qHTS Assay for Inhibitors of Hepatitis C Virus (HCV); Huh7.5.1 HCVcc-Cre infection, luciferase reporter, 44 h; Potency, µM (titrated, usually from 41.8 µM), inactives show at the highest dose activity change, negative = inhibition, actives largely listed as inhibitors; 340,000 compounds, 3.4% hits; AID 651820, 2012; active = well fitted inhibition curve with a large enough effect; inconclusive = small, poorly fitted or top-dose-only effect, or another doubt; inactive = no such curve, though single readings can be large or run the other way; note: potency is the fitted concentration of half-maximal effect; % is set by controls: 0 for no effect and ±100 for the full control effect
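Seed cells (1,000/well) for 4 h; treat with compound and infect with HCVcc-Cre, moi about 0.5. Incubate 44 h, then detect luciferase activity.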
Active calls of the source: *; ? = inconclusive; . = no result shown; [ ] = remark or other dose.

SMILES	CHX counter	LASV entry inh	MARV entry inh	Shiga inhibitor	FMDV inh	HCV inhibitor
COc1ccc(Cc2nc3ccc(C(=O)NCc4cc(C)no4)cc3o2)cc1	56.7*	-0.2%	5.8%	65.7*	6.6%	.
Cc1cc(C(=O)CSc2nnc(-c3ccco3)o2)c(C)n1C	.	8.7%	-18.2%[46.1 µM]	.	18.9%	11.2µM*
COC(=O)C1C(=O)c2c([nH]c(C(=O)OCC3CCCO3)c2C)CC1C (configuration not stated)	22.9*	.	.	57.6*	0.0%	?
CCOC(=O)c1c(C)[nH]c(C(=O)NCC(c2ccco2)N2CCCCC2)c1C (configuration not stated)	.	.	.	.	-6.1%	-7.1%
CC(=O)c1c(C)[nH]c(C(=O)Nc2cccc(S(=O)(=O)N(C)c3ccccc3)c2)c1C	-5.0	?	13µM*	2.4	-10.2%	25.1µM*
CC1(C)CN(c2ccccc2)C(=O)[C@@H]1CC(=O)Nc1ccccc1	.	7.1%[46.1 µM]	.	.	.	.
CC(C)C(=O)N1CCC(n2nccc2NC(=O)CCOc2ccccc2)CC1	17.5*	-4.3%[46.1 µM]	3.4%[46.1 µM]	17.4	12.2%	2.2%
CCCCC(=O)OCC(=O)c1[nH]c(C)c(C(C)=O)c1C	38.6*	.	.	65.7*	4.0%	1.1%
COc1ccc(N2CCN(C(=O)c3c(C)nn(-c4ccc(F)cc4)c3-n3cccc3)CC2)cc1	.	21.0%[46.1 µM]	.	.	?	.
COCCNC(=O)c1ccc2c(c1)ncn2-c1cccc(C)c1	15.4*	.	.	29.9	29.6%	-27.2%
COc1ccccc1N1CCN(c2nc3ccc(C)cc3nc2-n2nc(C)cc2C)CC1	.	-22.2%[46.1 µM]	-17.0%[46.1 µM]	.	23.9%	.
CCN(C(=O)c1ccc2c(=O)n3c(nc2c1)CCCCC3)c1cc(OC)ccc1OC	0.8	.	.	-12.0	14.6%	-11.7%
O=C(CCSc1ccc(Cl)c(Cl)c1)NC12CC3CC(CC(C3)C1)C2	27.1*	-2.2%	?	77.3	5.5%	?
CCCc1cc(C(=O)NNC(=S)NC2CCCCC2)cs1	21.5*	25.0%[46.1 µM]	12.9%[46.1 µM]	34.4	15.1%	-0.2%
COc1ccc(-c2nn(-c3cccc(F)c3)c3c2cnc2cc(OC)c(OC)cc23)cc1	.	29.8%[46.1 µM]	.	.	-1.9%	.
Cc1ccc(S(=O)(=O)/N=c2\scc(C)n2C)cc1	.	.	.	.	21.2%	2.5%
O=C(CNC(=O)c1ccccc1)OC(C(=O)c1ccccc1)c1ccccc1 (configuration not stated)	-9.3	3.0%	8.0%	-16.8	0.0%	-2.2%
CCOC(=O)c1[nH]c(C)c(C(=O)NCCCN2CCOCC2)c1C	-5.0	-31.2%[14.3 µM]	-2.1%	-7.3	-10.4%	.
COc1ccc(S(=O)(=O)NCCC(=O)OCC(=O)NC2CC2)cc1	.	17.0%	?	.	-16.5%	9.4%
Cc1cc(C(=O)NC(C)CCc2ccccc2)ccc1[N+](=O)[O-] (configuration not stated)	18.2*	-27.6%[46.1 µM]	-0.8%[46.1 µM]	.	1.4%	-11.1%
COc1ccc2oc(C(=O)NCc3cc(OC)c(OC)cc3OC)c(C)c2c1	11.5	-21.2%	?	28.8	?	15.8µM*
CC1(C)Cc2ccccc2-c2nnc(SCc3ccccc3)n21	11.0*	11.9%	0.1%	17.8	.	-13.4%
CN(C)c1ccc(C(=O)c2ccc(N(C)C)c3ccccc23)cc1	24.8*	0.251µM*	?	68.2*	42.4%	11.2µM*
O=C(CSC(=S)N1CCCC1)NCC(=O)Nc1ccccc1Br	.	-3.6%	5.4%	.	-2.5%	-12.9%
COC(=O)c1ccc(OCC(O)CN2C(=O)c3ccccc3S2(=O)=O)cc1 (configuration not stated)	8.6	?	22.8%[46.1 µM]	1.7	-6.0%	5.01µM*
SMILES	CHX counter	LASV entry inh	MARV entry inh	Shiga inhibitor	FMDV inh	HCV inhibitor
O=C(CCc1ccc(S(=O)(=O)N2CCOCC2)cc1)OCC(=O)c1ccccc1	.	10.7%[46.1 µM]	8.2%[46.1 µM]	.	15.9%	0.1%
Cc1ccc(NC(=O)Cn2cccc2)cc1Cl	8.5	2.6%	-24.6%	-1.0	-4.1%	-2.2%
COc1ccc(/C=N/n2cncn2)cc1Cn1cc([N+](=O)[O-])cn1	-2.9	.	.	21.4	9.1%	-15.0%
CCCc1cc(C(=O)NNC(=S)NCc2ccccc2)cs1	-2.8	17.4%	-4.5%	10.3	0.6%	9.7%
Cc1ccccc1NC(=O)CC(=O)c1ccccc1	18.2*	.	.	22.3	49.9%	-5.3%
COc1cc(O)c(C(C)=O)c(CC(=O)O)c1	1.7	.	.	2.3	-13.9%	3.16µM*
CCOC(=O)c1cnc(NCc2ccccc2)nc1C	44.4*	-13.7%	?	54.7*	22.1%	?
Cc1ccc(SC[C@H](CC(C)C)N2CCN(C)CCC2=O)cc1	38.1*	.	.	83.8*	50.5%	3.7%[8.37 µM]
CCNC(=S)N(Cc1cc2c(C)ccc(C)c2[nH]c1=O)C1CCCC1	6.9	.	.	-9.1	-5.8%	26.4%
O=C(Nc1cccc(O)c1)c1ccc(S(=O)(=O)N2CCCCCC2)cc1	18.1*	?	?	52.0*	-9.1%	3.3%
CC(=O)Nc1c(Cl)cc2c(c1Cl)Cc1ccccc1-2	.	5.7%	?	.	24.5%	?
COC(=O)C1=C(c2ccc(OC(F)(F)F)cc2)C[C@@H]2CC[C@H]1N2C(=O)NCc1ccc(F)cc1	.	.	.	.	0.0%	?
O=C(N/N=C/c1ccc(COc2ccc(Br)cc2)o1)c1ccc2c(c1)OCO2	15.4*	.	.	26.3	8.8%	?
COCc1ccc(C(=O)Nc2cccc(S(=O)(=O)N(C)c3ccccc3)c2)cc1	.	?	?	.	?	22.4µM*
O=C(Nc1ccc2c(c1)OCO2)c1noc2c1CCCC2	33.5*	?	7.08µM*	52.7*	-10.9%	-3.1%
CCOc1ccc(Br)cc1S(=O)(=O)Nc1ccc(C(=O)OCC(=O)N(C)c2ccccc2)cc1	-1.2	10.0%	-12.2%	-9.8	32.5%	-12.4%
C=CCSc1nnc2c(n1)OC(c1cccnc1)Nc1ccccc1-2 (configuration not stated)	26.6*	11.1%	-4.9%[46.1 µM]	128.4*	26.8%	22.1%
COc1ccccc1CNC(=O)COC(=O)Cc1c[nH]c2ccccc12	.	-2.1%	19.4%	.	-21.4%	15.9%
O=C(CCCN1C(=O)S/C(=C\C=C\c2ccccc2)C1=O)Nc1ccc(O)cc1	44.4*	?	?	148.3*	-3.2%	12.6µM*
O=C(Nc1ncccc1Cl)c1ccc2c(c1)OCCO2	32.3*	4.8%	?	84.3*	49.7%	1.8%
COc1ccc(-c2nc3cnc(Nc4cccc(OC)c4)nc3n(C3CC3)c2=O)cc1	.	.	.	.	8.3%	.
Cc1cccc(NC(=O)c2ccc(COc3ccccc3)o2)n1	16.3*	-12.3%[46.1 µM]	-0.5%[46.1 µM]	39.7*	5.0%	-7.4%
CCC(CC)C(=O)Nc1cccc(C(=O)Nc2nccs2)c1	3.5	0.8%	7.6%	-12.4	-27.8%	-8.7%
Cc1ccc(N(CC(=O)NCc2ccccc2Cl)S(=O)(=O)c2cccs2)cc1	-7.2	-12.8%	-27.3%	-23.1	.	7.0%
Cc1ccc(NC(=O)CSc2nnnn2C)cc1S(=O)(=O)N(C)C	16.7*	26.0%	1.7%	31.2	22.6%	-20.1%
COc1ccc2cc3cc(C(=O)NCCC(C)C)oc3nc2c1	-0.8	3.55µM*	9.8%	51.0	6.9%	?
COCC(=O)N1CCC2(CCCN(c3cccc(-c4ccccc4)c3)C2)CC1	.	.	.	.	-7.0%	.
